Assay [1] concerns the target Dual specificity protein kinase CLK3 (Homo sapiens) (UniProt P49761). As to conditions: at 1 µM.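 Note: each value is the mean inhibition of CLK3.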
Assay [2] concerns the target Dual specificity tyrosine-phosphorylation-regulated kinase 1A (Homo sapiens) (UniProt Q13627). The following applies: at 0.1 µM.
Assay [3] shares this target. As to conditions: at 1 µM.
In assay [4] the target is Dual specificity tyrosine-phosphorylation-regulated kinase 1B (Homo sapiens) (UniProt Q9Y463). The following applies: at 0.1 µM.
Sequence of Dual specificity tyrosine-phosphorylation-regulated kinase 1B (Homo sapiens) (Q9Y463 whole entry, looked up): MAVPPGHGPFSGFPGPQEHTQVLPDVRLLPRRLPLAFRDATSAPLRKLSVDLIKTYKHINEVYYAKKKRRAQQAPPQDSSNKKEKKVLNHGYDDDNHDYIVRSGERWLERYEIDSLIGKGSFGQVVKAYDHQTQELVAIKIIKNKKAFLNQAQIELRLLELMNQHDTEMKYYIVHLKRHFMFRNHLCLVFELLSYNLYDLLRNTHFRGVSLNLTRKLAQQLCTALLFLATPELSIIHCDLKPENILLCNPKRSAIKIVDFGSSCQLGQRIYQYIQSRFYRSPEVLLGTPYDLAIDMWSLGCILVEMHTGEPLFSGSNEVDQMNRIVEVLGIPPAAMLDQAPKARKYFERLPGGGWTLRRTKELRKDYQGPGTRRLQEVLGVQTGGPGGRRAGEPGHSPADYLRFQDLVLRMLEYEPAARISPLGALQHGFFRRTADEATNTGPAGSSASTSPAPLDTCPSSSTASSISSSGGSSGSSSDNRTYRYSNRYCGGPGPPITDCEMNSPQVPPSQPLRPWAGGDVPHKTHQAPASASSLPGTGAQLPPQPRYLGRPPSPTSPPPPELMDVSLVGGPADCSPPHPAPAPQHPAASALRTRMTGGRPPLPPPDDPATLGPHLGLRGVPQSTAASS
Assay [5] has the same target. The following applies: at 1 µM.
Assay [6] deals with T1, Dual specificity tyrosine-phosphorylation-regulated kinase 2 (Homo sapiens) (UniProt Q92630).
T1 sequence (whole entry): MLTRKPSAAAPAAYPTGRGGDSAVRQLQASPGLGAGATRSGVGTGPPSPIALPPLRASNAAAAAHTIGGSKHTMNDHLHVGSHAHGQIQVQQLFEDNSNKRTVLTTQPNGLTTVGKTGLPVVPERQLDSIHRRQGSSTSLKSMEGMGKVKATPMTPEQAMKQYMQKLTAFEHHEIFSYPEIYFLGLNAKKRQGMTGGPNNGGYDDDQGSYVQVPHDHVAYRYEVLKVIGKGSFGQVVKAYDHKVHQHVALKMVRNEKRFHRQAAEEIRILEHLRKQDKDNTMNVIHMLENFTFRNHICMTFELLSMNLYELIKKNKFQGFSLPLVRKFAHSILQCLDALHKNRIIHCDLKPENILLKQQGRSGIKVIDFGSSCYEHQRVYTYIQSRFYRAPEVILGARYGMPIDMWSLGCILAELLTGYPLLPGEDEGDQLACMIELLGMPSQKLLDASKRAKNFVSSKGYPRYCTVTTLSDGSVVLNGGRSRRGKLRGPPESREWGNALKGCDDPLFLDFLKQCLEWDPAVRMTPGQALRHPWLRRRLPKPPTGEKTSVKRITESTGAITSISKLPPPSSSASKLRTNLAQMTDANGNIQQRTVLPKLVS
The following applies: at 0.1 µM.

The target in assay [7] is T1, Dual specificity tyrosine-phosphorylation-regulated kinase 2 (Homo sapiens). The following applies: at 1 µM.
Assay [8] addresses Glycogen synthase kinase-3 alpha (Homo sapiens) (UniProt P49840). The following applies: at 0.1 µM.
Assay [9] shares this target. As to conditions: at 1 µM.
The target of assay [10] is Glycogen synthase kinase-3 beta (Homo sapiens) (UniProt P49841). As to conditions: at 0.1 µM.
Sequence of Glycogen synthase kinase-3 beta (Homo sapiens) (P49841 whole entry, looked up): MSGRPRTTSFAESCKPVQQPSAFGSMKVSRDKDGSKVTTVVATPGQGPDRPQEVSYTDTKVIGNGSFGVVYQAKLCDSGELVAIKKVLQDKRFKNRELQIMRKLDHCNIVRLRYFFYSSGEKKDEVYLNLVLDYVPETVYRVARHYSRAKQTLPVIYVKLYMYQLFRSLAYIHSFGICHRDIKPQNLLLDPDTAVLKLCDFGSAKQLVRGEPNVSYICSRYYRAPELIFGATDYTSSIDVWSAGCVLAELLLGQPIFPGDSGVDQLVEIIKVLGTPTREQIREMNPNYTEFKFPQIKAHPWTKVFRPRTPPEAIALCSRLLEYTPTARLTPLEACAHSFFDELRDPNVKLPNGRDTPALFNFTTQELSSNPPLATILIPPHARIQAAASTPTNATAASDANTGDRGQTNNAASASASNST
Assay [11] shares this target. The following applies: at 1 µM.
The target of assay [12] is Homeodomain-interacting protein kinase 1 (Homo sapiens) (UniProt Q86Z02). As to conditions: at 0.1 µM.
Sequence of Homeodomain-interacting protein kinase 1 (Homo sapiens) (Q86Z02 whole entry, looked up): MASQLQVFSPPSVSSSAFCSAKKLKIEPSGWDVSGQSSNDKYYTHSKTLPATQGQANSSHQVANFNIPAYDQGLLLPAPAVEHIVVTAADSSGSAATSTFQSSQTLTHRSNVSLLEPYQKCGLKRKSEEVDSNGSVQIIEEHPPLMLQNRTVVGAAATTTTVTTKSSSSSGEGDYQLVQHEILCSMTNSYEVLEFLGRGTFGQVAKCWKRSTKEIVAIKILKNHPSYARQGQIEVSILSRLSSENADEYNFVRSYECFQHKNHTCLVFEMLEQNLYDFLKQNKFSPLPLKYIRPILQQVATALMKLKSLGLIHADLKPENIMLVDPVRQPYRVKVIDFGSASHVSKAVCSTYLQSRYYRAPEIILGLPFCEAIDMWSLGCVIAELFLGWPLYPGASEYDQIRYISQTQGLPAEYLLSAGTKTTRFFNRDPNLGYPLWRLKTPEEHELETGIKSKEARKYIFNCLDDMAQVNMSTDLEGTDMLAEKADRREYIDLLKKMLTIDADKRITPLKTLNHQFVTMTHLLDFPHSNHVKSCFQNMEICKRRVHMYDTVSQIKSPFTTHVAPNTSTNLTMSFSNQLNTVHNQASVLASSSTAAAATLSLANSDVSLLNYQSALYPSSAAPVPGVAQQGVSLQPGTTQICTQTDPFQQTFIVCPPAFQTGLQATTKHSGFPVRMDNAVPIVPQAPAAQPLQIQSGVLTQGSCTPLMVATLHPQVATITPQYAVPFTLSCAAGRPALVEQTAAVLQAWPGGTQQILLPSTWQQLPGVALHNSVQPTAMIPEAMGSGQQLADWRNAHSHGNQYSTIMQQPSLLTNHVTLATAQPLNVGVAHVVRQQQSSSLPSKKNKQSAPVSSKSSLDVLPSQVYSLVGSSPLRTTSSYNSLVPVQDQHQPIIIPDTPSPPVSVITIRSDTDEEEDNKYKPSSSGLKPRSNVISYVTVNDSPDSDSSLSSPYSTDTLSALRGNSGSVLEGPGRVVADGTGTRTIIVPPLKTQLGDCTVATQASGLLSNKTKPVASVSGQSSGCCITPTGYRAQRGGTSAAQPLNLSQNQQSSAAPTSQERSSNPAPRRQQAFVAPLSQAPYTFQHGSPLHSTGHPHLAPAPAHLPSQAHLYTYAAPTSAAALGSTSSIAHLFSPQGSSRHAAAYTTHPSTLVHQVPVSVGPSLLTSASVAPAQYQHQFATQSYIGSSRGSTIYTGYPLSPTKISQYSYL
For assay [13] the target is unchanged. As to conditions: at 1 µM.
Assay [14] deals with T2, Homeodomain-interacting protein kinase 4 (Homo sapiens) (UniProt Q8NE63).
T2 sequence (whole entry): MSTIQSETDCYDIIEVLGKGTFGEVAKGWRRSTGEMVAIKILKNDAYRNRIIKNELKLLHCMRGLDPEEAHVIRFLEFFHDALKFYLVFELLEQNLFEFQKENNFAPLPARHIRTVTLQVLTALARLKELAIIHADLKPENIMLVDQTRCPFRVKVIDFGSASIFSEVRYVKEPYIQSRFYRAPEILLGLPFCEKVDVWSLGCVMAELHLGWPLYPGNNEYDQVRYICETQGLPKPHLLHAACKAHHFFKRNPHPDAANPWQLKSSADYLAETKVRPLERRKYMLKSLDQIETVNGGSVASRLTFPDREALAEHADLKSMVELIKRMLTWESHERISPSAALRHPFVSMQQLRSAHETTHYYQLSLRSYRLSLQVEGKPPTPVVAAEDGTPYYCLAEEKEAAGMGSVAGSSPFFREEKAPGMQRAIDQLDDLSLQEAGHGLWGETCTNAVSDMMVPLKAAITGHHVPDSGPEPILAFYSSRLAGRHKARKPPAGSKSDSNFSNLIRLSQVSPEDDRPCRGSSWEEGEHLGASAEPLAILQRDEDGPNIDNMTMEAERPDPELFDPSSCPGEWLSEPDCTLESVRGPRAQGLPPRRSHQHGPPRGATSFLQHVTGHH
The following applies: at 0.1 µM.

The target of assay [15] is T2, Homeodomain-interacting protein kinase 4 (Homo sapiens). The following applies: at 1 µM.
Assay [16] addresses Mitogen-activated protein kinase 9 (Homo sapiens) (UniProt P45984). As to conditions: at 0.1 µM.
Assay [17] shares this target. As to conditions: at 1 µM.
Assay [18] concerns the target Mitogen-activated protein kinase 1 (Homo sapiens) (UniProt P28482). The following applies: at 0.1 µM.
Assay [19] has the same target. The following applies: at 1 µM.
In assay [20] the target is Mitogen-activated protein kinase 3 (Homo sapiens) (UniProt P27361). The following applies: at 0.1 µM.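 Note: each value is a mean inhibition figure.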
Sequence of Mitogen-activated protein kinase 3 (Homo sapiens) (P27361 whole entry): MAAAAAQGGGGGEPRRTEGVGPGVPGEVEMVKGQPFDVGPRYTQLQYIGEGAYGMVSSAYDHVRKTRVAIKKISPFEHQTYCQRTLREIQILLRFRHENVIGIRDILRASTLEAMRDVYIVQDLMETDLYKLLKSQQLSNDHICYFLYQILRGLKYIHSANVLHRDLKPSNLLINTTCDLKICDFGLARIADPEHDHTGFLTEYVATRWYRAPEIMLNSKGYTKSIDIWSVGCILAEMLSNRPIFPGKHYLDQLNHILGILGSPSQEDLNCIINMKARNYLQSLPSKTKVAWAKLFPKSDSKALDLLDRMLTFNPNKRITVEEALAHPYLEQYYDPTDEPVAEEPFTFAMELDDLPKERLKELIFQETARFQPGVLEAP

Sequence of Glycogen synthase kinase-3 alpha (Homo sapiens) (P49840 2-483 limits assumed): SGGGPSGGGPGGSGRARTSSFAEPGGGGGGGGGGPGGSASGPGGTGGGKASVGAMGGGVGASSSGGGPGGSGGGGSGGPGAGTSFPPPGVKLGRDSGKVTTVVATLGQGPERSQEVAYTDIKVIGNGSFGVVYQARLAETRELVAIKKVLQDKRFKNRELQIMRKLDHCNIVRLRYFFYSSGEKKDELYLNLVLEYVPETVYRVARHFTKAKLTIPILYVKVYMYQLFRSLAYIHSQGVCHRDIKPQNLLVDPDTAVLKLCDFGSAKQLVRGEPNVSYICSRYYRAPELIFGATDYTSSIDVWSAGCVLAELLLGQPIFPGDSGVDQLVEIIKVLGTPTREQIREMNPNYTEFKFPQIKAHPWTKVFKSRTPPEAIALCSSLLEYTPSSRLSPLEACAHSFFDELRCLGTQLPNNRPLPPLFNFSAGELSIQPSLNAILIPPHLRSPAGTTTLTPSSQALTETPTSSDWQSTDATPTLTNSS
Sequence of Mitogen-activated protein kinase 1 (Homo sapiens) (P28482 whole entry): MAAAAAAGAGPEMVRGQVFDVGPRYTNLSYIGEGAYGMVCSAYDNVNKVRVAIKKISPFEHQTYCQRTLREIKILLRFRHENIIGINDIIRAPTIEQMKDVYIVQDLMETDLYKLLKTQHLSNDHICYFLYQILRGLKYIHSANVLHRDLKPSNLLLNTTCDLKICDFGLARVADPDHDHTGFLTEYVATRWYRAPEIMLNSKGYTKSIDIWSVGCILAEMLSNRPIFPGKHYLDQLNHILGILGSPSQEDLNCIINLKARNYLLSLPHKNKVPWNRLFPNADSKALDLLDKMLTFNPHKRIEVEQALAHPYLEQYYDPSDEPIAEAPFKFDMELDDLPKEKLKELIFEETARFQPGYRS
Sequence of Mitogen-activated protein kinase 9 (Homo sapiens) (P45984 whole entry, looked up): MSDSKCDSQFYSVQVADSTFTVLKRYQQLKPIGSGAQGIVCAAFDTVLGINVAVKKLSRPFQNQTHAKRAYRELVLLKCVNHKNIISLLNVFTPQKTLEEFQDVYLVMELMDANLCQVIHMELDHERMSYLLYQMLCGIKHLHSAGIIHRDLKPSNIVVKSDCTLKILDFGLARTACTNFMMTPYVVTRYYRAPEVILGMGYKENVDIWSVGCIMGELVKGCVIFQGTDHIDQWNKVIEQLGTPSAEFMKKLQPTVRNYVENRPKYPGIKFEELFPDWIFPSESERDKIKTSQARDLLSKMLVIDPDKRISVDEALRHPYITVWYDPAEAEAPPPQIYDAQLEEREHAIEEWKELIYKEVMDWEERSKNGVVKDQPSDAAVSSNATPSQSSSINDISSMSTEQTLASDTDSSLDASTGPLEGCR
Sequence of Dual specificity protein kinase CLK3 (Homo sapiens) (P49761 whole entry, looked up): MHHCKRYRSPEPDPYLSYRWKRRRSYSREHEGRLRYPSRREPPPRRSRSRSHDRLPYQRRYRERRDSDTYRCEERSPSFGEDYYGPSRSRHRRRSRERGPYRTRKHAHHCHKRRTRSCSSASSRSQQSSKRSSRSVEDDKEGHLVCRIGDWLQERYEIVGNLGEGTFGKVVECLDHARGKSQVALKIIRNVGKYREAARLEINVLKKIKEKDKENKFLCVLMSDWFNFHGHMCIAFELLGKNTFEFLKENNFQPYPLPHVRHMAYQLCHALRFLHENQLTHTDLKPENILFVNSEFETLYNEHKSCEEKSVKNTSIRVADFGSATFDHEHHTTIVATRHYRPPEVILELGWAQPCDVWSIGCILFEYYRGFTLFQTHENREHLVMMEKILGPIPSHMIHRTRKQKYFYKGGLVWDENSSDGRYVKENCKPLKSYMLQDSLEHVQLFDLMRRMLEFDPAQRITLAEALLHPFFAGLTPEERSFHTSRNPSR

On to `Fc1ccc(-c2ncn(CCCN3CCOCC3)c2-c2ccncc2)cc1`, for which the inhibition in assay [1] was 0.51%; in [2], -0.26%; in assay [3], 0.01%; in assay [4], -0.42%; in [5], -0.19%; in assay [6], -0.03%. The inhibition in [7] was 0.55%; in [8] it was -0.11%; in assay [9] it was 4.21%; in assay [10] it was -0.54%; in assay [11], 1.01%; in [12] it was -3.44%. Moreover, the inhibition in [13] is -1.47%; in assay [14], -2.02%; in assay [15] it was -2.54%; in assay [16] it was 2.43%; in [17], 6.68%; in assay [18] it was 0.12%. For the same molecule, the results for the inhibition in assay [19] and in assay [20] were 1.09% and 4.06%, respectively.

With `O=C(Nc1n[nH]c2nc(-c3ccc(O)cc3)c(Br)cc12)C1CC1`, the inhibition in assay [1] turned out to be 8.39%; in assay [2], 17.6%; in assay [3] it was 55.5%; in [4], 33.2%; in assay [5] it was 71.7%; in assay [6] it was 12.4%. Also, the inhibition in [7] amounted to 53.3%; in assay [8], 82.8%; in assay [9] it was 85.7%; in [12] it was 14.7%; in [13] it was 58%; in assay [14] it was 2.65%. The inhibition came to 10.4% in assay [15]; 12.2% in assay [16]; 19.4% in assay [17]; 5.75% in assay [18]; 10.1% in assay [19]; 5.33% in assay [20].

Regarding `O=C(Nc1n[nH]c2nc(-c3ccco3)ccc12)C1CC1`, the inhibition is 0.48% in [1]; -0.57% in [2]; 1.05% in assay [3]; -0.1% in [4]; 1.34% in [5]; 1.49% in assay [6]. The inhibition in assay [7] amounted to 1.64%; in [8] it was 11.5%; in assay [9], 48.9%; in [12], 0.14%; in assay [13], 1.4%; in assay [14], 2.3%. Also, the inhibition in assay [15] came to 6.99%; in [16] it was 0.84%; in assay [17] it was 2.1%; in assay [18], 0.04%; in [19], 0.76%; in assay [20], 0.6%.

In the case of `Fc1ccc(-c2ncn(C3CCNCC3)c2-c2ccnc(Oc3ccc(F)c(F)c3)n2)cc1`, the inhibition in [1] is -3.79%; in assay [2], -2.02%; in assay [3] it was -0.16%; in assay [4], -4.48%; in [5] it was -2.53%; in assay [6], 1.98%. In addition, the inhibition was 2.31% in assay [7]; 0.07% in [8]; 2.94% in assay [9]; -0.48% in assay [10]; 2.53% in [11]; -6.31% in assay [12]. For the same molecule, the inhibition in [13] is -2.14%; in assay [14], 0.46%; in [15], 1.77%; in assay [18] it was 4.93%; in assay [19] it was 6.35%; in assay [20], 3.84%.

Take `NC(=O)Cc1ccccc1Oc1nccc(-c2c(-c3ccc(F)cc3)ncn2C2CCNCC2)n1`: the inhibition in assay [1] came out at 1.79%; in assay [2], 4.01%; in [3] it was 5.44%; in assay [4], 2.79%; in [5] it was 3.43%; in [6] it was 2.28%. In addition, the inhibition was 3.74% in assay [7]; 1.87% in [8]; 3.05% in [9]; -0.25% in assay [10]; 1.98% in [11]; 0.04% in assay [12]. In addition, the inhibition is -0.28% in assay [13]; 1.66% in [14]; 3.18% in assay [15]; 0.51% in assay [18]; 4.48% in assay [19]; 1.47% in assay [20].

With `NS(=O)(=O)c1ccc(N/N=C2\C(=O)Nc3ccc(C(=O)NCCCn4ccnc4)cc32)cc1`, the inhibition in assay [1] was 8.02%; in assay [2] it was 7.66%; in assay [3], 15.9%; in assay [4], 4.25%; in [5], 15.6%; in [6], 4.62%. The inhibition in assay [7] amounted to 16.2%; in assay [8], 40.6%; in assay [9], 76%; in assay [10], 39.7%; in [11], 77.7%; in [12], 4.8%. For the same molecule, the inhibition in [13] stood at 34.3%; in assay [14], 3.92%; in assay [15], 17.6%; in [16] it was 6.1%; in assay [17], 10.9%; in assay [18], 9.89%. The inhibition came to 38.5% in assay [19] and 5.16% in [20].

With `N#Cc1ccc(Oc2nccc(-c3c(-c4ccc(F)cc4)ncn3C3CCNCC3)n2)cc1`, the inhibition in assay [1] was -0.16%; in assay [2], 2.5%; in assay [3] it was 3.49%; in assay [4] it was -2.39%; in assay [5] it was -1.58%; in assay [6] it was 2.92%. The inhibition in [7] was 2.24%; in assay [8] it was 1.66%; in [9] it was 2.69%; in [10], 0.3%; in assay [11] it was 1.96%; in assay [12] it was -4.47%. Besides, the inhibition in assay [13] was -6.22%; in assay [14], -0.7%; in assay [15], -0.61%; in [18], 4.87%; in assay [19], 6.51%; in assay [20] it was 6.9%.

A word on the inhibition: it is the change of the read-out against control, counted positive when it falls.

Values taken from ChEMBL document CHEMBL1961873, “Compounds: GSK PKIS; Assays: Nanosyn kinase panel” (2012).
